Screening data deposited in PubChem by National Center for Advancing Translational Sciences (NCATS).
Nrf2 block: Nrf2 pathway inhibition; AID 504444; A549 ARE-Fluc reporter, luciferase luminescence, 18-24 h; Potency, µM (doses to about 46 µM), for inactives: at the highest dose activity change, negative = inhibition, most hits filed as inhibitors; actives 2.1% (n = 360,000); further: potency means the concentration at half of the fitted maximal effect; nearly all actives have a fitted effect of over 60% in size
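Cells were seeded and rested 2 h, then exposed to compounds for 18-24 h. CellTiter-Fluor was read first as a viability measure. BugLite was added 15 min before the final luminescent read of ARE-luciferase activity in A549 cells.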
Giardia kill: kills Giardia lamblia. Giardia lamblia trophozoite viability. activity change, % at 7.66 µM, hits read low. actives 0.15% (n = 340,000). AID 540267; in the data active means activity change below about -80%; inconclusive means between about -30% and that limit;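 further: parasites exposed to compound for two days anaerobically before the ATP read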
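Compounds were tested on trophozoites seeded at 100 cells/well and held 48 hrs at 37 deg C anaerobically. An ATP-based luminescent kit measured the remaining live cells.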
PI4K2A inh: PI4K2A (human) kinase inhibition; Q9BTU6; purified PI4K2A, ADP-Glo luminescence, 1 h; active compounds read low; activity change, negative = inhibition, % at 76.9 µM; actives 0.13% (n = 420,000); AID 1346378; in the data active means activity change below about -50%; inconclusive means mostly about -30% to -49%;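 further: -100% = wells without enzyme as full effect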
Target sequence (Q9BTU6 whole entry, looked up): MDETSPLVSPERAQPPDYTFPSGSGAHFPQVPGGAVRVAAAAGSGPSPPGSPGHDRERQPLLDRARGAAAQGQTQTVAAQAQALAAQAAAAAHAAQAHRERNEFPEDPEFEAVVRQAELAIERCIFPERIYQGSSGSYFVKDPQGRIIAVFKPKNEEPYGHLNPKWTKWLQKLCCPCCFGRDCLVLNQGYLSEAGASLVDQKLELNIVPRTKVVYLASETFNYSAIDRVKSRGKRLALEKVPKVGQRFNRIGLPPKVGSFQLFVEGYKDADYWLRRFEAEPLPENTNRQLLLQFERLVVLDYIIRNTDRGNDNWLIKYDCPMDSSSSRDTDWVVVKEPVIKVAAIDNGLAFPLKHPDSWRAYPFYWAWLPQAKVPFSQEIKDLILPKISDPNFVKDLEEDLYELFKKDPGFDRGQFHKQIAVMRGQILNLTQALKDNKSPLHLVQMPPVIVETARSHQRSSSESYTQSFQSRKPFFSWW
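In this quantitative HTS, ADP production by PI4K2A was quantified luminescently after 1 h at ambient temperature; 100 microM adenosine served as plate-quality control.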
KB-3-1 tox: KB-3-1 parental cell cytotoxicity; KB-3-1 viability, CellTiter-Glo ATP luminescence, 72 h; Potency, µM (series often up to 46.1 µM), hits mostly cytotoxic; actives 1.4% (n = 400,000); further: potency means the concentration at half of the fitted maximal effect; nearly all actives have a fitted effect of over 60% in size
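Here the drug-naive KB-3-1 line serves as comparator for MDR sub-line selectivity; cells received compound titrations, 72 h at 37 °C, then CellTiter-Glo readout.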
A549 viability: counter-screen for Nrf2 inhibitors: cytotoxicity in A549 cells; A549 ARE-Fluc cells, CellTiter-Fluor viability, 18-24 h; Potency, µM (series often up to 46 µM), for the others: at the highest dose activity change, negative = cytotoxicity, usual class: inhibitors; actives 0.16% (n = 390,000); AID 504648; further: potency means the concentration at half of the fitted maximal effect
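A549 ARE_Fluc cells in 5% FBS OPTI-MEM were exposed to compounds in concentration-response for 18-24 h at 37 deg C. Viability was read by CellTiter-Fluor fluorescence (Ex 405/Em 525) after 30 min, before the luciferase read.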
KB-V1 cytotox: kills drug-selected multidrug resistant KB-V1 cells; actives 3.4% (n = 400,000); AID 1347076; Potency, µM (top dose mostly 46.1 µM), most hits filed as cytotoxic; KB-V1 MDR cells viability, CellTiter-Glo, 72 h; further: potency means the concentration at half of the fitted maximal effect; nearly all actives have a fitted effect of over 60% in size
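Drug-selected KB-V1 cells, grown in DMEM lacking phenol red with 10% FBS, receive compound titrations; after three days at 37 degrees C, surviving cell ATP is quantified by CellTiter-Glo luminescence and responses normalized and curve-fitted.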
Numbers without * were called inactive; i = inactive; u = inconclusive; x = no result shown; [ ] = remark or other dose. An excerpt weighted towards active compounds, which were near 5.7% of everything screened. Unless noted, the call rests on the fitted dose curve; in most records, active means well fitted curve in the direction sought with a large enough effect; inconclusive means small, poorly fitted or top-dose-only effect, or another doubt; inactive means no such curve, though single readings can be large; an effect the other way counts as inactive or inconclusive. Unless noted, on the % scale 0 is the no-effect control and ±100 the full control effect.

SMILES | Nrf2 block | Giardia kill | PI4K2A inh | KB-3-1 tox | A549 viability | KB-V1 cytotox
O=C(Nc1ccc(F)cc1)c1nc(S(=O)(=O)Cc2ccccc2)ncc1Cl | u | -1.8 | -3.9 | 5.17µM* | u | u
c1ccc(C2=Nn3c(nnc3-c3ccncc3)SC2)cc1 | u | 4.6 | -9.6 | i | 2.1% | i
Cc1ccccc1Cn1nc(C)c(NC(=O)c2sc3ccccc3c2Cl)c1C | u | -0.2 | -6.3 | u | -18.3% | 13µM*
CN(Cc1nc2ccccc2c(=O)[nH]1)C(=O)c1cccc(S(=O)(=O)N2CCCC2)c1 | -9.5% | 4.2 | 0.6 | i | -0.6% | u
Cc1c(Br)c([N+](=O)[O-])nn1CC(=O)Nc1ccc(Cc2ccncc2)cc1 | 18.4µM* | -1.7 | -4.0 | i | u | i
CCN(CC(=O)Nc1c(F)cccc1F)C(=O)C1CCN(c2ncnc3sc(C)c(C)c23)CC1 | u | -16.4 | 0.5 | i | -3.5% | 13µM*
CC(=O)c1cc(-c2ccccc2)n(CC(=O)NCc2ccccc2Cl)c1C | x | x | 16.8 | x | x | x
CCn1cc(S(=O)(=O)c2ccc(OC)cc2)c(=O)c2cc(F)c(N3CCCCCC3)cc21 | 0.5% | x | -0.8 | i | 12.2% | i
O=C1CC(C(=O)N(c2ccc(F)cc2)C(C(=O)NC2CCCC2)c2ccccn2)CS1 (centres undefined) | 18.8% | 4.6 | -1.8 | i | -4.7% | 11.6µM*
COc1ccccc1CNC(=O)C1CCN(C2=NS(=O)(=O)C(c3ccc(C)c(C)c3)=C2C)CC1 | x | x | -3.8 | i | -5.7% | i
CSc1nnc(-c2sccc2OCc2ccc(C)cc2)n1C | -24.2% | -1.2 | 8.2 | u | -13.1% | 18.4µM*
COc1ccc(-c2nc(N3CCN(S(=O)(=O)c4ccc(F)cc4)CC3)c3ccccc3n2)cc1 | -4.7% | -15.5 | x | x | 1.5% | x
Cc1ccc(NC(=O)CSc2ncc3c(n2)-c2ccccc2N(C)S3(=O)=O)c(Cl)c1 | u | x | -1.2 | x | -26.3% | x
Cc1cc(C)nc(N2CCC(C(=O)N(C)CCc3ccccc3)CC2)n1 | x | x | -0.9 | x | x | x
COc1ccc(Br)cc1CN(C)C(=O)C1=CC=CN2CCS(=O)(=O)N=C12 | 16.4µM* | 14.8 | 1.8 | i | -10.6% | i
CS(=O)(=O)N(CC(=O)Nc1cc(Cl)ccc1Cl)c1ccccc1 | -16.0% | 0.2 | 3.5 | i | 1.1% | 16.4µM*
Cc1cccc(-n2c(C)cc(C(=O)C(=O)Nc3ccccc3F)c2C)c1C | 16.7% | x | -0.1 | i | 6.2% | i
Cc1ccc(-c2cc(C(=O)NCc3ccccn3)c3ccccc3n2)cc1C | 2.5% | -1.5 | -3.9 | u | -1.0% | 14.6µM*
Cc1ccccc1NS(=O)(=O)c1ccc(C(=O)NCC(C)(C)N2CCOCC2)cc1 | 10.3µM* | -11.3 | 0.3 | i | -7.3% | i
COc1ccc(-c2nnc3ccc(SC(C)C)nn23)cc1OC | u | -1.3 | x | i | -17.2% | 20.6µM*
O=C(Nc1cccc2cccnc12)c1ccc2c(c1)OCCO2 | 20.2% | 27.3 | 1.6 | i | -1.8% | 13µM*
COC(=O)c1nc(-c2ccccc2)oc1N(C)C | -2.5% | -6.7 | 1.5 | i | 0.5% | 16.4µM*
COc1ccccc1-c1nnc2sc(-c3ccc(N(C)C)cc3)nn12 | u | -19.0 | -1.3 | 0.291µM* | u | 0.058µM*
O=C(Nc1ccccc1-c1nnc(SCc2ccccc2Cl)o1)c1ccccc1 | -9.8% | 0.9 | 1.7 | i | -16.0% | 14.6µM*
Nc1cc(N)nc(SCCOc2ccccc2F)n1 | 0.5% | 6.2 | 5.4 | i | -3.1% | 23.1µM*
SMILES | Nrf2 block | Giardia kill | PI4K2A inh | KB-3-1 tox | A549 viability | KB-V1 cytotox
CCC(=O)Nc1ccc(/C(C)=N/NC(=O)c2c(-c3ccccc3Cl)noc2C)cc1 | 15.4% | 11.8 | 6.5 | i | -1.3% | i
O=C(Nc1cccc(-c2nnc(-c3ccccc3)o2)c1)c1ccco1 | -4.5% | 13.3 | 1.8 | i | 2.7% | 2.91µM*
Cc1cc(C(=O)COC(=O)c2ccc(Cl)c(S(N)(=O)=O)c2)c(C)n1CC1CCCO1 (centres undefined) | u | -11.2 | 1.3 | i | 1.7% | i
COc1ccc(-c2noc(N3CCC(C(=O)N4CCN(c5ccccc5OC)CC4)CC3)n2)cc1 | x | x | -4.3 | x | -15.9% | x
COC(=O)[C@]12C[C@H](CC(=O)NCCCCc3ccccc3)C(=O)N(Cc3ccco3)C1=C[C@H](C(C)(C)C)O[C@@H]2C | x | x | 0.1 | x | x | x
CCOC(=O)C(Cc1nc(OCc2ccccc2)cc(OCc2ccccc2)n1)=NO | 13.5% | -21.7 | 1.9 | 20.6µM* | -0.6% | 13µM*
C/C(=N\NC(=O)Cn1c(C)nc2ccccc21)c1cccs1 | 16.4µM* | -12.2 | 3.1 | i | -9.9% | 14.6µM*
O=C(NCc1ccc2c(c1)CCN2C(=O)c1ccccc1)c1ccc(Br)o1 | x | x | 0.4 | i | -5.7% | i
Cc1nn(Cc2c(Cl)cccc2Cl)c(C)c1NC(=O)c1sc2ccccc2c1Cl | u | 12.0 | 1.4 | i | -21.5% | i
Cc1cc(NC(=O)CSc2nc3c(sc4ccccc43)c(=O)n2CCc2ccccc2)n[nH]1 | -27.3% | 19.2 | -1.2 | i | -9.6% | i
Cc1nnc(N2CCOCC2)c2nn(-c3ccccc3)c(C)c12 | -12.5% | -1.8 | -0.6 | i | -14.2% | u
COc1ccc(C(C)=O)cc1CSc1nnc(Nc2ccc(C)cc2)s1 | u | 8.9 | 2.4 | u | -7.7% | u
COc1cc(C#CC#CCN2CCCCC2)ccc1O | 9.2% | 8.8 | -0.2 | i | -26.7% | 10.3µM*
COc1ccc(N2CCN(c3ccnc4cc(Cl)ccc34)CC2)cc1 | u | -1.6 | -2.9 | i | -2.8% | u
Cc1ccc(-n2[nH]c(C)c(C=Nc3ccc4[nH]c(=O)[nH]c4c3)c2=O)cc1 | -10.2% | 6.3 | 0.0 | 20.6µM* | -6.9% | u
CCOC(=O)C1C(=O)C=C(c2ccccc2)CC1c1ccccc1 (centres undefined) | u | -5.5 | -0.9 | i | -14.4% | u
O=C(COC(=O)COc1ccccc1)Nc1ncc([N+](=O)[O-])s1 | -1.4% | -25.6 | -3.9 | i | -0.7% | i
O=C(c1ccc(Cl)c(S(=O)(=O)N2CCCC2)c1)N1CCN(c2ccc(F)cc2)CC1 | u | 2.3 | -2.4 | u | -11.5% | 5.8µM*
COC(=O)c1cccc(-c2ccc(C(c3c(C)[nH][nH]c3=O)c3c(C)[nH][nH]c3=O)o2)c1 | -7.8% | -7.4 | u | i | -1.0% | u
